The campaign covered roughly 360,000 compounds. About 2,100 (0.58%) were called active. The list comes from a sample in which actives are over-represented; it also holds similar structures and randomly drawn compounds. Unmarked numbers belong to inactive results. No stated cut-off is given here; in the data, active means inhibition above about 36%; inactive means the rest.
Biological target: NEDD8-conjugating enzyme Ubc12 (Homo sapiens) + NEDD8-activating enzyme E1 regulatory subunit (Homo sapiens) (UniProt P61081+Q13564)
Sequence (P61081 whole entry, looked up): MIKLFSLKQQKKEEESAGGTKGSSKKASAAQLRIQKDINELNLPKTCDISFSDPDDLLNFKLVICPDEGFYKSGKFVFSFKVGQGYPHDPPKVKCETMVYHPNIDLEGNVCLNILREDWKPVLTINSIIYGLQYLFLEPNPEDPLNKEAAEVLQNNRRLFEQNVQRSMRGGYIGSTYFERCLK
Sequence (Q13564 whole entry, looked up): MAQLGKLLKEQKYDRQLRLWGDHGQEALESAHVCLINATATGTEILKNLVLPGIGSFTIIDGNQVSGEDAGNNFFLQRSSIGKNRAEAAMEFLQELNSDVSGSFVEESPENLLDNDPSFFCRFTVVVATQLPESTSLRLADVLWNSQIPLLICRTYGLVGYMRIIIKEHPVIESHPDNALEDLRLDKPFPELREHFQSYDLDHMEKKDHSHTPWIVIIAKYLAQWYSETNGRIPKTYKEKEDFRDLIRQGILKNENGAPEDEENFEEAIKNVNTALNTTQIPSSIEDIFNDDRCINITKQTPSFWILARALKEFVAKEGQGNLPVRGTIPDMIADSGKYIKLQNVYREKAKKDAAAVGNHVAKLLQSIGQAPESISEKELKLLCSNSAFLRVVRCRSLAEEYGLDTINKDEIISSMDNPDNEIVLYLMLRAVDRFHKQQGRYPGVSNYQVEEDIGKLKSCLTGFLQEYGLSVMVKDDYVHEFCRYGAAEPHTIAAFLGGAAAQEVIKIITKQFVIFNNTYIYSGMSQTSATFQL
Assay: inhibitors of cullin neddylation, primary screen, biochemical, TR-FRET, uHTS, NAE and Ubc12 (AID 651699)
Conditions: at 25 µM, hits give high values

Row | SMILES | inhibition
1 | Cc1noc(C)c1C(=O)OCC(=O)N1CCN(S(=O)(=O)c2ccc3ccccc3c2)CC1 | -4.19%
2 | COc1ccccc1/C=C/C1=NC(=C\N(C)C)/C(=O)O1 | 54% (active)
3 | O=C(NNC(=O)C1CCC1)c1ccccc1 | -19.3%
4 | Cc1ccc(C2=NN(C(=O)COc3ncnc4ccccc34)C(c3ccco3)C2)cc1 (centres undefined) | -119%
5 | O=C(c1ccc(Cl)s1)N(Cc1nnc(-c2ccccc2Cl)o1)C1CC1 | 12.9%
6 | Cc1ccc(O)c(NC(=O)c2cc(-c3ccco3)on2)c1 | 5.21%
7 | CNC(=O)c1csc(Cc2c(Cl)sc3ccc(Cl)cc23)n1 | -6.49%
8 | O=C1c2ccccc2C(c2nc3ccccc3[nH]2)N1c1ccccc1 (centres undefined) | 4.84%
9 | CC(Oc1ccccc1[N+](=O)[O-])C(=O)N/N=C/c1ccoc1 (centres undefined) | -9.94%
10 | CCN(/N=C/c1ccccc1)c1cc(=O)n(C)c(=O)[nH]1 | 14.3%
11 | COc1ccccc1/C=C/C(=O)NC(=S)N1CCOCC1 | -10.5%
12 | COc1cccc(C2c3[nH]c4ccccc4c3CCN2Cc2cccc(C)n2)c1 (centres undefined) | 48.7% (active)
13 | CCOC(=O)C1(Cc2ccccc2C)CCCN(C(=O)CCc2c(C)noc2C)C1 (centres undefined) | 3.81%
14 | Cc1c(Cl)cccc1NC(=O)[C@@]1(CC(=O)O)CC(/C=C/c2ccccc2)=NO1 | -0.33%
15 | CCSC1=NCCN1C(=O)c1ccc(S(=O)(=O)N(CC)CC)cc1 | -10.5%
16 | Cc1ccc(NC(=O)CN(C)C(=O)COC(=O)c2nccnc2N)cc1 | 57.4% (active)
17 | COc1ccc2[nH]c(=O)c(CNc3ccc(C)c(C)c3)cc2c1 | 23.5%
18 | CN(C)CCN=c1cc(-c2ccccc2)oc2ccc(Cl)cc12 | -18.1%
19 | O=c1cc(CN2CCN(c3cccc(Cl)c3)CC2)c2cc3c(cc2o1)CCCC3 | -45.2%
20 | Cc1cccc(OCC(=O)NCCNC(=O)c2cccnc2)c1 | 2.8%
21 | CC(=O)/C(=N\Nc1ccc(Cl)cc1Cl)Sc1cccc2cccnc12 | -3.61%

Row | SMILES | inhibition
22 | CCN1C(=O)/C(=C\N2CCOCC2)SC1=S | -15.3%
23 | CC(C)Cc1nc(Cl)c(C#N)c2c1CCC2 | -5.13%
24 | COc1ccccc1N1CCN(C(=O)C(=O)N/N=C/c2ccccc2F)CC1 | -4.11%
25 | COCCn1c(C)cc(C(=O)COC(=O)/C=C/c2cccc(OC)c2)c1C | 12.7%
26 | O=C(CN1CCN(C2CCS(=O)(=O)C2)CC1)N1N=C(c2ccc(Cl)cc2)CC1c1ccco1 (centres undefined) | 3.58%
27 | O=c1cc(CO)oc(C(Nc2cccc(C(F)(F)F)c2)c2ccccn2)c1O (centres undefined) | 0.9%
28 | Clc1cccc(Cc2c(-c3cccc(Cl)c3)nc3ccc(Cl)cn23)c1 | -36.7%
29 | CN(C)c1ccc(/C=N/Nc2cc(N3CCOCC3)nc(N3CCOCC3)n2)cc1 | 53.4% (active)
30 | COc1ccc(-c2cc3c(c4c2ccn4C)C2CCC3C2)cn1 (centres undefined) | -50.3%
31 | COc1ccc(-n2cc(CN(C)Cc3n[nH]c(=O)[nH]3)c(-c3cccc(F)c3)n2)cc1 | 47.7% (active)
32 | CCOC(=O)CSc1nc2c(c(=O)n(Cc3ccccc3Cl)c(=O)n2C)n1C | -3.76%
33 | CN(C)CC/C=C1\c2ccccc2CSc2ccccc21 | 6.08%
34 | COC(=O)C1=CN(c2ccc(F)c(F)c2)C=C(C(=O)OC)C1c1ccc([N+](=O)[O-])cc1 | -12.5%
35 | CCCCc1cc2c(s1)CCCC/C2=N/O | -11.4%
36 | O=C(NC1CC1)C(Cc1ccccc1)NS(=O)(=O)c1ccccc1F (centres undefined) | -5.68%
37 | N#Cc1cccc(OC(=O)c2ccc3c(=O)n4c(nc3c2)CCC4)c1 | -4.93%
38 | O=C1NC(c2ccncc2)Nc2sc3c(c21)CCCC3 (centres undefined) | 44.1% (active)
39 | CCN(CC)c1ccc(/C=N/Nc2nc(C)cc(=O)[nH]2)cc1 | 42% (active)
40 | COc1cccc2cc(/C(C)=N/NC(=O)c3ccco3)oc12 | -10.7%
41 | CC(C)c1ccc(CC(=O)N2CCC2(C)C(=O)NS(=O)(=O)c2ccc(C(C)(C)C)cc2)cc1 (centres undefined) | -0.27%
42 | Cc1cc(/C=C2/C(=N)N3C(=NC2=O)SN=C3S(C)(=O)=O)c(C)n1-c1ccccc1 | 44.8% (active)

Row | SMILES | inhibition
43 | CCOC(=O)c1cnc(SCC(=O)Nc2cccc(OC)c2)nc1N | -0.72%
44 | O=C(N/N=C/c1ccccc1O)C1CCCC1 | 44.9% (active)
45 | O=C(NCCCO)c1cc2c([nH]c3ccccc32)c(-c2ccc(F)cc2)n1 | 44.3% (active)
46 | Cc1ccc(-n2nc3c(c2NC(=O)c2ccc4c(c2)OCO4)CSC3)c(C)c1 | 18.4%
47 | NC(=O)C1CCN(C(=O)/C(=C/c2ccco2)NC(=O)c2ccccc2)CC1 | 2.01%
48 | CC(C)C[C@H]1CNC(=O)C(=O)N1C[C@@H]1CCCN1C[C@H](Cc1ccccc1)N1C[C@H](CC(C)C)N(CC2CCCCCC2)C(=O)C1=O | 7.12%
49 | Cc1cc(C(=O)OCC(=O)Nc2nnc(C(C)C)s2)c2ccccc2n1 | -11.2%
50 | CCOc1cc(/C=N/Nc2cc(C)nc3ccc(C)cc23)ccc1O | 39.9% (active)
51 | COc1cccc(/C=N/Nc2cc(C)nc(-c3ccccc3O)n2)c1O | 40.2% (active)
52 | CCCC(=O)N1CCC1(C)C(=O)NS(=O)(=O)c1ccc(Cl)cc1 (centres undefined) | 5.26%
53 | CC1(C(=O)NS(=O)(=O)c2ccc(C#N)cc2)CCN1C(=O)CC1CCCC1 (centres undefined) | -3.86%
54 | O=C(COc1ccccc1Cl)N1N=C(c2cccs2)CC1c1ccco1 (centres undefined) | 39.1% (active)
55 | COCCNC(=O)c1ccc2nc(Cc3ccc(OC)c(OC)c3)oc2c1 | -5.61%
56 | O=C1OC(Cc2ccccc2)C(c2ccccc2)C1=O (centres undefined) | -10.9%
57 | COC(=O)c1ccc2nc(-c3ccc(OC)c(OC)c3)c(Cc3ccccc3)n2c1 | 41.4% (active)
58 | COc1cccc(/C=N/NC(=O)C(=O)N2CCCC2)c1 | -14.6%
59 | CCN(C[C@H]1N[C@@](CC)(C(=O)OC)[C@H]2C(=O)N(Cc3ccccc3)C(=O)[C@@H]12)S(=O)(=O)c1ccc(C(F)(F)F)cc1 | 2.27%
60 | Cn1c(=O)c(C(=O)Nc2ncccn2)c(O)c2ccccc21 | 27.6%
61 | O=C1N[C@H](Cc2c[nH]c3ccccc23)COC(=O)[C@H](Cc2ccc(F)cc2)C/C=C\C[C@H]1CC(=O)N(CCO)Cc1ccccc1 | -4.67%
62 | CCOCCCNC(=O)C(NC(=O)c1ccccc1O)c1ccccc1 (centres undefined) | 46.5% (active)
63 | CCN(CC)CCCN1C(=O)C(=O)/C(=C(/O)c2c(C)nc3ccccn23)C1c1ccc(C)o1 (centres undefined) | -7.73%

Row | SMILES | inhibition
64 | COc1cccc(C(=O)N/N=C(\C)c2cccc(NC(=O)c3ccc(F)cc3)c2)c1OC | -8.13%
65 | O=[N+]([O-])c1ccc2c(c1)C(O)n1nc(-c3ccccc3)nc1S2 (centres undefined) | -7.67%
66 | COc1ccc(NC(=O)C2=NNC(=O)CC2)cc1S(=O)(=O)N1CCCCC1 | -1.74%
67 | CC(C)CN(C(=O)COC(=O)c1ccc2ccccc2c1)c1c(N)n(Cc2ccccc2)c(=O)[nH]c1=O | 3.53%
68 | CCOc1ccc2[nH]c(=O)c(C(c3nnnn3CCOC)N3CCOCC3)cc2c1 (centres undefined) | 46% (active)
69 | COc1ccc(C2OC(=O)CC2C(=O)NC(C)C)cc1 (centres undefined) | 4.68%
70 | CCCCCCC(=O)Nc1nc(C)c(-c2csc(Nc3cccc(OC)c3)n2)s1 | -13.8%
71 | COC(=O)C1(C(=O)OC)C[C@H](c2ccccc2)N(Cc2ccccc2OC)[C@@H]1c1ccccc1 | -0.75%
72 | Cc1cc(C)c(-c2c(O)c3ccccc3n(C)c2=O)c(C)c1 | 43.4% (active)
73 | CCN(c1ccccc1)S(=O)(=O)c1ccc(OCC(=O)N2CCCC2)cc1 | -24.7%
74 | COc1ccc(C2c3[nH]c4ccccc4c3CCN2CCCn2cccn2)cc1C (centres undefined) | 49.4% (active)
75 | Cc1cc(C)c2[nH]c(=O)c(CN(Cc3ccccc3)C(=S)NCCCN(C)C)cc2c1 | 2.15%
76 | COc1ccccc1N(C)S(=O)(=O)c1ccc(Cl)c(C(=O)Nc2ccncc2)c1 | 13.9%
77 | NC(=O)Cn1cc(/C=N\NS(=O)(=O)c2ccccc2)c2ccccc21 | -17.8%
78 | CCOCCCNC(=O)C(NC(=O)CNC(=O)c1ccccc1)c1ccc(C)cc1 (centres undefined) | 2.03%
79 | CC1CCCC(NC(=O)CN2CCN(Cc3ccc(Cl)cc3)C2=O)C1C (centres undefined) | 5.5%
80 | C=CCn1c(COc2cccc3cccnc23)nnc1SCC(=O)OC | 46.5% (active)
81 | CCO[C@H]1OC(C(=O)NCc2ccccc2)=C[C@@H](c2coc3ccccc3c2=O)[C@@H]1CCCO | -9.63%
82 | C[N+](C)(C)CCNC(=O)c1cc[n+](Cc2ccccc2)c(/C=N/O)c1 | -22.5%
83 | O=C(C1CC1)N1N=C(c2ccc(Br)cc2)CC1(O)C(F)(F)F (centres undefined) | -17%
84 | C=CCn1c(SCc2nnc(-c3ccccc3)o2)nnc1C(O)c1ccccc1 (centres undefined) | 5.64%

— PubChem BioAssay AID651699 (Sanford-Burnham Center for Chemical Genomics, 2012)
